According to ChEMBL document CHEMBL3988442, “University of Dundee, Small-Polar-MMV Screening Library” (2021):
Among all 69,000 compounds or so, about 950 (1.4%) showed an effect of 50% or more. Only a selection was taken, and strong results are over-represented in it overall.

The compounds below were run on Mycobacterium tuberculosis (assay: Cornell M. t heat shock assay; note: in the data most compounds retested in dose-response had high values).
Format: functional, organism-based
Set-up: dose or concentration left out as unconfirmed

In order of rising “Percent Effect” value:
1. Cc1ccc(N2CCC3(CCN(C(=O)c4ccnnc4)CC3)CC2)nn1.O=C(O)C(F)(F)F  -48.43%
2. CN(C)C(=O)c1nn(C)c2c1CN(Cc1ccc(F)cc1)C2.O=C(O)C(F)(F)F  -35.3%
3. CC(C)NC(=O)c1ccc2c(c1)C1(CCN(C(C)C)CC1)C(=O)N2.O=C(O)C(F)(F)F  -33.29%
4. Cc1noc(C)c1C(=O)N1C[C@@H]2COC[C@]2(COc2ccccn2)C1.O=C(O)C(F)(F)F  -29.95%
5. Cc1nc(CN2C(=O)CCC23CCN(Cc2ccoc2)CC3)cs1.O=C(O)C(F)(F)F.O=C(O)C(F)(F)F  -26.87%
6. CCCOC1CCCN(Cc2nc(-c3ccc(F)cc3F)oc2C)C1 (configuration not stated)  -26.76%
7. CN(CC(=O)NC(Cc1ccsc1)c1cccnc1)Cc1ccccn1.Cl (configuration not stated)  -24.9%
8. Cc1ccc(O[C@@H]2C[C@H]3CN(Cc4nccn4C)CCN3C2)cc1.O=C(O)C(F)(F)F.O=C(O)C(F)(F)F  -24.79%
9. O=C(c1c[nH]c(=O)c(Cl)c1)N1C[C@@H]2CC[C@H](C1)N(CC1CCC1)C2  -23.49%
10. Cc1nn(C)c2nc(-c3ccccn3)nc(NCCC3CCCN3C)c12 (configuration not stated)  -21.22%
11. Cc1nn(C)c2nc(N(Cc3ccccn3)CC3CCCO3)sc12 (configuration not stated)  -20.31%
12. Cn1cc(CN2C[C@@H]3COC[C@]3(C(=O)NCCc3ccccc3)C2)cn1.O=C(O)C(F)(F)F  -18.43%
13. CCN(CC)c1ncnc2c1CCN(C(=O)Cc1ccccn1)CC2.O=C(O)C(F)(F)F.O=C(O)C(F)(F)F  -18.08%
14. CCOC(=O)CSc1nnc([C@@H](N)C(C)CC)o1.Cl (some centres not stated)  -17.57%
15. Cc1csc(C(Cc2ccsc2)NC(=O)Cn2cccnc2=O)n1 (configuration not stated)  -16.84%
16. O=C(O)C(F)(F)F.O=C(c1ccsc1)N1C[C@H]2CCC[C@@]2(COCc2cccnc2)C1  -16.41%
17. CN(C)C(=O)CC1CC2(CCN(CC3CC3)CC2)c2cc(F)ccc21.O=C(O)C(F)(F)F (configuration not stated)  -15.82%
18. O=C(N1CCCO1)[C@@]12CCO[C@@H]1CCN(Cc1ccc(F)cc1)C2.O=C(O)C(F)(F)F  -15.72%
19. O=c1cc(CN2CC[C@H]3CC[C@@H](C2)N3)c2cccc3c2n1CCC3  -15.55%
20. CCOCC1CN(C2CCCC2)Cc2cnn(CC3CCOCC3)c21.O=C(O)C(F)(F)F.O=C(O)C(F)(F)F (configuration not stated)  -13.36%
21. CCn1ncc2c1C(COC)CN(Cc1ccc(F)cc1)C2.O=C(O)C(F)(F)F.O=C(O)C(F)(F)F (configuration not stated)  -13.12%
22. O=C(NCC1CC1)Nc1cnc2cc(Cl)ccc2c1O  -11.98%
23. Cc1cc(CCC(=O)Nc2nncs2)nc(C2CCCN2)n1.Cl (configuration not stated)  -11.36%
24. Br.Cc1cc(C)nc(NCCC(=O)NCCn2ccnc2C)n1  -9.93%
25. Cc1csc(C(Cc2ccsc2)NC(=O)CN(C)Cc2cccnc2)n1.Cl (configuration not stated)  -9.769%
26. CCOCC1CN(Cc2ccco2)Cc2nccn2C1.O=C(O)C(F)(F)F (configuration not stated)  -9.1%
27. COCc1ncn(Cc2nc(-c3ccc(OC)cc3F)oc2C)n1  -9.071%
28. CC(C)CN1CC[C@@H]2[C@H](CC1)N(S(C)(=O)=O)CCS2(=O)=O.O=C(O)C(F)(F)F  -8.964%
29. CN(Cc1ccco1)Cc1cncc2c1CCN(Cc1ccoc1)C2.Cl.Cl.Cl  -8.81%
30. Cc1ccc2nc(C3CCCN3Cc3nnc(C)s3)[nH]c2c1 (configuration not stated)  -8.638%
31. c1ccc(O[C@H]2C[C@@H]3CN(Cc4cnccn4)C[C@@H]3C2)cc1  -8.402%
32. O[C@@H]1CN(Cc2cccnc2)C[C@H]1Oc1ccccc1  -6.962%
33. Cc1ccc2cc(CN(C)Cc3ccccn3)c(=O)[nH]c2c1  -6.108%
34. CCn1nc(C)c(CNC(=O)c2nnc3ccc(OC)cc3n2)c1C  -6.041%
35. COC1COC2(CCN(CC3CC3)CC2)C1.O=C(O)C(F)(F)F (configuration not stated)  -5.009%
36. Cl.c1nc(N2CCOCC2)sc1-c1cncn1CCCN1CCCCC1  -3.925%
37. COCC1N(C(=O)N2CCOCC2)[C@H]2CC[C@]1(O)CC2 (some centres not stated)  -3.821%
38. Cc1nc(CN2CCC23CCN(C(=O)c2ccco2)CC3)cs1  -3.59%
39. Cl.O=C(C1CCCCC1)N1C[C@H]2CNC[C@H]2C1  -3.289%
40. N#Cc1cccc(CN2CC[C@@H]3[C@@H]2CC(=O)N3CCN2CCCC2)c1.O=C(O)C(F)(F)F.O=C(O)C(F)(F)F  -3.152%
41. CN(C)C(=O)COC1COC2(CCN(CC3CCOCC3)CC2)C1.O=C(O)C(F)(F)F (configuration not stated)  -2.67%
42. CC(C)NC(=O)CNC(=O)c1csc(Cc2ccccc2F)n1  -1.27%
43. CN1C[C@@H]2CN(C(=O)C3CC=CC3)C[C@@H]2C1=O  -1.029%
44. Cc1ccc2nc(C3CCCN3Cc3scnc3C)[nH]c2c1 (configuration not stated)  1.494%
45. COCCC(C)NS(=O)(=O)c1ccc(C)c(N(C)C)c1 (configuration not stated)  1.91%
46. O=C(O)C(F)(F)F.O=C1CC[C@]2(CC[C@@H](NC(=O)NCc3cccnc3)CC2)N1  2.106%
47. CCOCC1CN(Cc2cnn(C)c2)Cc2nn(CC3CC3)cc21.O=C(O)C(F)(F)F (configuration not stated)  2.131%
48. O=C(N1CCOCC1)N1C(CN2CCOCC2)[C@]2(O)CC[C@H]1CC2 (some centres not stated)  2.205%
49. COc1ccc(Cn2c(C3CCNCC3)cc3cccnc32)cc1.Cl  2.964%
50. CCN1CCN(C)C(=O)C12CCN(C(=O)Cc1ccccn1)CC2.O=C(O)C(F)(F)F  3.493%
51. Cc1noc(C)c1CN1CCn2cc(CNc3ccccn3)nc2C1.O=C(O)C(F)(F)F.O=C(O)C(F)(F)F  4.3%
52. Cc1cc(C(=O)NC2=NCCS2)c(C)n1-c1ccccn1  4.567%
53. Cc1nc(CN2C(=O)CCC23CCN(Cc2ccco2)CC3)cs1  5.099%
54. COCc1ccc(C(=O)N2CCC(c3cc4ncc(C)nc4[nH]3)C2)cc1 (configuration not stated)  6.722%
55. Cl.NC(=O)c1ccc(C2CCCNC2)nc1 (configuration not stated)  6.817%
56. CCCn1[nH]cc/c1=N\C(=O)CN1CCc2c(nc(C3CC3)n2C)C1  7.757%
57. Cn1nnc2c1CCN(Cc1nccs1)C2COCc1ccccc1.O=C(O)C(F)(F)F (configuration not stated)  7.839%
58. O=C(NC1CCCCC1)c1nnc2ccc(N3CCOCC3)cc2n1  8.79%
59. COCC1CN(c2ncc(F)cn2)Cc2cnn(C)c21.O=C(O)C(F)(F)F.O=C(O)C(F)(F)F (configuration not stated)  9.404%
60. Cc1ccc(-n2nnc(C(=O)NCC3CCCCC3)n2)cc1  10.71%
61. Cn1cc(-c2cnc(N3CCOCC3)nc2)cc1C(=O)NCCO.O=C(O)C(F)(F)F  10.75%
62. COc1ccc(CN(C)CC(O)COCc2ccccc2Cl)c(OC)c1.O=C(O)C(=O)O (configuration not stated)  10.76%
63. Cc1cnc2cc(C3CCN(C(=O)c4ccncc4)CC3)[nH]c2n1  11.57%
64. c1ccc(CN(Cc2cccc3cnccc23)CC2CCCO2)nc1 (configuration not stated)  13.24%
65. Cc1csc(NCC(=O)c2c[nH]c3ccccc23)n1.I  13.99%
66. COC(=O)C1CCN(C(=O)c2nnc3ccc(C)cc3n2)CC1  15.86%
67. O=C(Cn1cccnc1=O)NC(Cc1ccsc1)c1ccccn1 (configuration not stated)  17.67%
68. Cl.Cl.O=C(NCc1cncc2c1CCN(C1CCOCC1)C2)c1ccno1  18.25%
69. Cc1nc(CN2CCC3(C2)CN(Cc2ccco2)C3)cs1  18.48%
70. COCCn1c2c(ccc1=O)CC(NCc1cccnc1OC)CC2.O=C(O)C(F)(F)F.O=C(O)C(F)(F)F (configuration not stated)  19.47%
71. Cc1oc(-c2ccccc2)nc1CC(=O)NC1=NCCS1  20.62%
72. Cc1c(C(=O)NC2=NCCS2)cnn1-c1ccc(Cl)cc1  22.26%
73. Cc1c(C(=O)NC2=NCCS2)cnn1-c1ccc(Br)cc1  23.54%
74. COC(=O)C1CCN(C(=O)c2nnc3ccc(Cl)cc3n2)CC1  26.61%
75. CCn1nc(C)c(CNC(=O)c2nnc3ccc(Cl)cc3n2)c1C  42.92%
76. COc1ccc2nnc(C(=O)NCC3CCCC3)nc2c1  44.72%
77. O=c1[nH]c2ccccc2cc1CN(Cc1ccccn1)CC1CCCO1 (configuration not stated)  51.43%
78. CCn1ncc2c1C(COC)CN(c1ncc(F)cn1)C2.O=C(O)C(F)(F)F.O=C(O)C(F)(F)F (configuration not stated)  55.18%
79. COc1ccc2nnc(C(=O)NC3CCCC3)nc2c1  57.83%
80. COCc1ccc(C(=O)N2CCC(c3cc4nccnc4[nH]3)CC2)cc1  64.38%
81. CN1CCN(C(=O)c2nnc3ccc(Cl)cc3n2)CC1  68.14%
82. Cc1nc(CN2CCC23CCN(Cc2ccco2)CC3)cs1  77.77%
83. Cc1csc(C(Cc2ccsc2)NC(=O)CN(C)Cc2ccccn2)n1.Cl (configuration not stated)  82.59%
84. Cc1ccc2nc(C3CCCN3Cc3csc(C)n3)[nH]c2c1 (configuration not stated)  87.71%
85. Cc1nn(C)c2nc(-c3ccccn3)nc(NC[C@@H]3CCCO3)c12  93.55%
86. COc1ccc(-c2nc(CN3CCCC(OC)C3)c(C)o2)c(F)c1 (configuration not stated)  93.73%
87. Cc1cc(C)n(CC(=O)NC(Cc2ccsc2)c2ccccn2)c(=O)n1.Cl (configuration not stated)  93.95%
88. Cc1nc(CN2CCC23CCN(Cc2ccoc2)CC3)cs1  94.23%
89. O=C(NCC1CC1)c1nnc2ccc(Cl)cc2n1  102.8%
90. Cc1ccc2nnc(C(=O)NCC3CCCC3)nc2c1  103.3%
91. Cc1oc(-c2ccccc2)nc1C(=O)NC1=NCCS1  105.4%
92. Cc1oc(-c2ccc(Cl)cc2)nc1C(=O)NC1=NCCS1  105.8%
